Here are results for eleven compounds from the supplement of paper PMC13380429.

For this assay, the system named is Vero E6 infected with SARS-CoV-2. The assay can be described thus: morphology score (similarity to uninfected cells); higher = more like uninfected cells. Particulars: 24 h.
As to `CCOc1ccc(-c2ccc(Cn3c(CC(C)(C)C(=O)O)c(SC(C)(C)C)c4cc(OCc5ccc(C)cn5)ccc43)cc2)cn1` (0.833333 µM), the morphology score worked out at 0.228.

Take `COc1ccc(C2CC(c3c(O)cc(C)oc3=O)=NCCS2)c(OC)c1` (stereo unspecified) (10 µM): the morphology score is 0.0127.

As to `O=C(Nc1cccc2cccnc12)c1ccc(N2C(=O)[C@@H]3[C@H](C2=O)[C@@H]2C=C[C@H]3C2)cc1` [endo-IWR-1] (10 µM), the morphology score is -0.0752.

Compound `CC(C)c1ccc2oc3nc(N)c(C(=O)O)cc3c(=O)c2c1` [amlexanox] (10 µM) returned a morphology score of -0.183.

As to `CCOc1ccc2nc3cc(N)ccc3c(N)c2c1` [ethacridine-lactate-monohydrate] (10 µM), the morphology score came out at 0.0887.

Consider `Fc1ccc(C(c2ccc(F)cc2)N2CCN(C/C=C/c3ccccc3)CC2)cc1` [flunarizine] (10 µM), for which the morphology score came out at 0.364.

As to `O=C(O)c1cc(=O)[nH]c(=O)[nH]1` [orotic-acid] (10 µM), the morphology score is 0.104.

The compound `O=C1CC2(CCCC2)CC(=O)N1CCCCNC[C@H]1COc2ccccc2O1` (racemic) (10 µM) had a morphology score of -0.0862.

Turning to `CC(=O)c1cnc2ccc(-c3cc(Cl)c(O)c(Cl)c3)nc2c1N[C@H]1CC[C@H](CN(C)C)CC1` (0.833333 µM), the morphology score turned out to be 0.294.

`COc1ccc(CCCO[C@@H](Cn2ccnc2)c2ccc(OC)cc2)cc1` (0.833333 µM) returned a morphology score of 0.00702.

Compound `CC(C)C[C@@H](NC(=O)[C@H](C)NC(=O)CNC(=O)[C@@H](NC=O)C(C)C)C(=O)N[C@@H](C)C(=O)N[C@@H](C(=O)N[C@H](C(=O)N[C@@H](C(=O)N[C@@H](Cc1c[nH]c2ccccc12)C(=O)N[C@H](CC(C)C)C(=O)N[C@@H](Cc1c[nH]c2ccccc12)C(=O)N[C@H](CC(C)C)C(=O)N[C@@H](Cc1c[nH]c2ccccc12)C(=O)N[C@H](CC(C)C)C(=O)N[C@@H](Cc1c[nH]c2ccccc12)C(=O)NCCO)C(C)C)C(C)C)C(C)C` [gramicidin] (10 µM) came in with a morphology score of -0.258.
